# Data as given in PubChem BioAssay.
# For part of these data: Measured potencies and affinities stand elsewhere. The source made the active and inactive calls.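 Rule for the calls, unless noted: active = signal rise over 3 SD above mean of control wells given weak agonist, in both repeats and first screen; inactive = the rest.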
# How the values were obtained:
# [1] = system: TRPC4 beta (transient receptor potential cation channel C4), mouse; test: TRPC4 cation channel opening, retest – cell-based, Fluo4 calcium, HEK293 TRPC4beta/mu-opioid, duplicates, 10 µM, confirmation (AID 2426;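 active = fluorescence ratio normalized to control raised more than 50% in primary screen plus both repeat runs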;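 for activation: percent rise of integrated ratio over buffer wells lacking compound which define 0%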); conditions: Fluo4 calcium fluorescence, at 10 µM; active compounds read high
# [2] = system: transient receptor potential cation channel C4 beta (TRPC4), mouse; test: TRPC4 cation channel opening, second retest – cell-based, second round, Fluo4, HEK293 TRPC4beta/mu-opioid, 1 µM, confirmation (AID 2461;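 active = primary screen active and over 50% activation in each of two duplicate runs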); conditions: Fluo4 calcium fluorescence, at 1 µM; active compounds read high
# [3] = system: TRPC4 (transient receptor potential cation channel C4 beta), mouse; test: potentiation of DAMGO EC20 TRPC4 response – cell-based, second round, Fluo-4, HEK293 TRPC4beta/mu-opioid, 1 µM, confirmation (AID 2554;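 active = primary screen hit whose fluorescence ratio, in both repeats, exceeds the weak agonist control mean by 3 SD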); conditions: DAMGO EC20, Fluo-4 calcium flux, at 1 µM; active compounds read high
# [4] = system: TRPC4 beta (transient receptor potential cation channel C4), mouse; test: potentiation of DAMGO EC20 TRPC4 response – cell-based, Fluo-4, HEK293 TRPC4beta/mu-opioid, confirmation (AID 2555;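 active = primary screen hit whose calcium fluorescence ratio, in both repeats, exceeds the weak agonist control mean by 3 SD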); conditions: DAMGO EC20, Fluo-4 calcium flux, at 10 µM; active compounds read high
# [5] = molecular target: Short transient receptor potential channel 4 (Mus musculus) (UniProt Q9QUQ5); test: blockers of DAMGO-evoked TRPC4 calcium flux – cell-based, Fluo4, HEK293 TRPC4beta/mu-opioid, confirmation (AID 2636;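 active = calcium signal cut by more than 3 SD below the full-agonist control yet still positive, in both repeats and the earlier primary screen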); conditions: at 10 µM; active compounds read high
# Chain of Short transient receptor potential channel 4 (Mus musculus) (Q9QUQ5 whole entry, looked up): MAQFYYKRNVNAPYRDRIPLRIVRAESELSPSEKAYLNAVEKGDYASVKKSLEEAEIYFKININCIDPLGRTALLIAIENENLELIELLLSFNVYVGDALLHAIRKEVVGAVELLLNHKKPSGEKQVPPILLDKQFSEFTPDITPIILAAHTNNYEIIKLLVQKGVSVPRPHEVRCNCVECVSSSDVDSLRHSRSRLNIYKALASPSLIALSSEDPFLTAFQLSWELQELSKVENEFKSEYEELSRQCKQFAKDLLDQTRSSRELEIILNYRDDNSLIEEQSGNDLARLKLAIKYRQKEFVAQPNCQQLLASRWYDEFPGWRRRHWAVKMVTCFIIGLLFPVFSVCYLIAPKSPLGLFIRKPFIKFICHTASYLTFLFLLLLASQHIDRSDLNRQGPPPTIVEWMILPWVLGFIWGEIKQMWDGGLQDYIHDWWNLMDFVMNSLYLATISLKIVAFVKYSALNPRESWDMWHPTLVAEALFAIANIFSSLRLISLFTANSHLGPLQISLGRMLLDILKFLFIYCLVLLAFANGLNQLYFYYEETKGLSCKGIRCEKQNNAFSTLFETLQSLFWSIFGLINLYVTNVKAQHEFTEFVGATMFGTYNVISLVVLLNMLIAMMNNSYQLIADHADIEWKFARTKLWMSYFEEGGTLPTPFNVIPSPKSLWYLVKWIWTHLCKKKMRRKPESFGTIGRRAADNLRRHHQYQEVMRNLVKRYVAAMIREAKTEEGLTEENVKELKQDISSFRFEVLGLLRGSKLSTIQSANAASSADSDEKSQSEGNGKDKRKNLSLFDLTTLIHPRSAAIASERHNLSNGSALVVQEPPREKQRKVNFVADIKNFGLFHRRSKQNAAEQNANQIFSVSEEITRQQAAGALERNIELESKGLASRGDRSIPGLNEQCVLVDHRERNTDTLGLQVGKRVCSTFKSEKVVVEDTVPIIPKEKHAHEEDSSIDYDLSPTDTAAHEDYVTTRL
# [6] = molecular target: Short transient receptor potential channel 4 (Mus musculus) (UniProt Q9QUQ5); test: blockers of DAMGO-evoked TRPC4 calcium flux – cell-based, second round, Fluo4, HEK293 TRPC4beta/mu-opioid, 1 µM, confirmation (AID 2637;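 active = calcium signal ratio cut to more than 3 SD under the fully stimulated control mean yet still positive, in both repeats and the primary screen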); conditions: at 1 µM; active compounds read high
# [7] = molecular target: Short transient receptor potential channel 4 (Mus musculus) (UniProt Q9QUQ5); test: calcium entry via TRPC4 opening agents – cell-based, HEK293 TRPC4/mu-opioid, Fluo-4 calcium, dose response (AID 434937;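 active = primary screen activator hit with a dose response curve and TRPC4 channel activation at any tested dose; inactive = no activation, no dose response, or not a primary hit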)
# [8] = molecular target: Short transient receptor potential channel 4 (Mus musculus) (UniProt Q9QUQ5); test: potentiation of DAMGO-evoked TRPC4 calcium signal – cell-based, HEK293 TRPC4/mu-opioid, Fluo-4 calcium, EC20 DAMGO, dose response (AID 434941;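 active = earlier screen potentiator hit that boosts the TRPC4 ion channel at some dose, with a dose response; inactive = no potentiation, no dose response, or not a prior hit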;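 note: calcium entry triggered by an EC20 dose of DAMGO at the co-expressed mu-opioid receptor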)
# [9] = molecular target: Short transient receptor potential channel 4 (Mus musculus) (UniProt Q9QUQ5); test: block of DAMGO-driven TRPC4 calcium entry – cell-based, HEK293 TRPC4/mu-opioid, Fluo-4 calcium, dose response (AID 434942;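 active = primary screen inhibitor hit that blocks the TRPC4 channel at some tested dose, yielding a dose curve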)
# [10] = molecular target: Short transient receptor potential channel 6 (Mus musculus) (UniProt Q61143); test: TRPC6 blockade by TRPC4 inhibitor hits – cell-based, HEK293, membrane potential dye, duplicate, selectivity assay for TRPC4 inhibitor project, confirmation (AID 434948;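 active = active in primary screen and both duplicates, each dropping signal beyond three positive-control SD with fluorescence still positive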); conditions: HEK293 TRPC6, membrane potential dye fluorescence, at 10 µM, stimulated with maximal-effect acetylcholine; active compounds read high
# Chain of Short transient receptor potential channel 6 (Mus musculus) (Q61143 whole entry, looked up): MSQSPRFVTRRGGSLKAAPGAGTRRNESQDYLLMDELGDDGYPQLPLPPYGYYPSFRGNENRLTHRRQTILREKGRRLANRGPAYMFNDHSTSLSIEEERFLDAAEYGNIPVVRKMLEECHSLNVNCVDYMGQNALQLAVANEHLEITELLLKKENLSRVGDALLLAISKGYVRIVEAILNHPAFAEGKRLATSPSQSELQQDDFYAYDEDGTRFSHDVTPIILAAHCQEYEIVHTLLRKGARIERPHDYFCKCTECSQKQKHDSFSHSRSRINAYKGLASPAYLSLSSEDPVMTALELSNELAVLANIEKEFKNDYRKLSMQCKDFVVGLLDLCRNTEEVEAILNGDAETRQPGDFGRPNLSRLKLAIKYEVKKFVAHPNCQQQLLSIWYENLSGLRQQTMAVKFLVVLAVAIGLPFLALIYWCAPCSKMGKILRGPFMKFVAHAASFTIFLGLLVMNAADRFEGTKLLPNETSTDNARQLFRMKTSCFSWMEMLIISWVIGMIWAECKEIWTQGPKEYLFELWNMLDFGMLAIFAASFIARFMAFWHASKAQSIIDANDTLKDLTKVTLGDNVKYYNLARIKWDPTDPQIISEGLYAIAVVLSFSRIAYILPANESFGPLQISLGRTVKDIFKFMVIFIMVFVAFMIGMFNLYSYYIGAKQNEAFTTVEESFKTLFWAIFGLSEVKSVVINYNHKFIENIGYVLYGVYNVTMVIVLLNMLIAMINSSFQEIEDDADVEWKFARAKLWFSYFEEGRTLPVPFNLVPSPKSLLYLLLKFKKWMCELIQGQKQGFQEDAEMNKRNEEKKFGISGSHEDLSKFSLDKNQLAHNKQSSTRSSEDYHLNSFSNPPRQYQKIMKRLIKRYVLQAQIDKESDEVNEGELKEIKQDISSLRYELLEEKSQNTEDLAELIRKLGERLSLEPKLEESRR
# [11] = molecular target: Short transient receptor potential channel 6 (Mus musculus) (UniProt Q61143); test: TRPC6 opening by TRPC4 activator hits – cell-based, HEK293, membrane potential dye, duplicate, selectivity assay for TRPC4 activator project, confirmation (AID 434950;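 active = membrane potential signal rise above negative control mean plus 3 SD in both duplicates, also active in the earlier TRPC4 screen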;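 for activation: 0% = buffer only wells and 100% = acetylcholine maximal-effect wells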); conditions: HEK293 TRPC6, membrane potential fluorescence, at 10 µM; activation: active compounds read high; outcome: activation
# [12] = molecular target: Short transient receptor potential channel 6 (Mus musculus) (UniProt Q61143); test: positive modulators of mouse TRPC6 channel – HEK293 cells, membrane potential dye, duplicate, selectivity assay for TRPC4 potentiator project, confirmation (AID 434952;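 active = compound raising the membrane signal above positive-control mean plus 3 SD in both repeats, and a primary screen hit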); conditions: HEK293 TRPC6, membrane potential dye fluorescence, at 10 µM, maximal acetylcholine added after compound; active compounds read high
# [13] = molecular target: Short transient receptor potential channel 4 (Mus musculus) (UniProt Q9QUQ5); test: calcium flux activators in TRPC4/5HT1a cells, counter-screen for TRPC4 activator project, cell-based, second counter screen, HEK293 TRPC4/5HT1a, Fluo-4 (AID 434977;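 active = calcium signal rise above buffer-control mean plus 5 SD in both duplicates, and also a hit in the primary screen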;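 for activation: plate controls were assay buffer for no effect and maximal serotonin response for full effect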); conditions: Fluo-4 calcium flux, at 10 µM; active compounds read high
# [14] = serotonin-gated TRPC4 signal block – cell-based, second counter screen, HEK293 TRPC4/5HT1a, Fluo-4, counter-screen for TRPC4 inhibitor project, confirmation (AID 434978;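 active = primary screen active whose calcium signal fell more than 3 SD beyond the full-serotonin control mean in both duplicate plates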;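 note: serotonin given first at submaximal then at maximal dose after compound preincubation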); conditions: Fluo-4 calcium flux, at 10 µM, serotonin added to trigger calcium flux; active compounds read high
# [15] = system: TRPC4 (mouse), co-expressed with 5HT1a in HEK293; test: enhancement of serotonin-evoked TRPC4 response – cell-based, second counter screen, HEK293 TRPC4/5HT1a, Fluo-4, counter-screen for TRPC4 potentiator project, confirmation (AID 434979); conditions: Fluo-4 calcium flux, at 10 µM, serotonin added at its EC20 dose; active compounds read high
# [16] = nonspecific calcium rise without TRPC4 – cell-based, HEK293 mu-opioid receptor line, counter-screen for TRPC4 activator project, confirmation (AID 449723;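 active = hit in primary screen, with calcium signal over 5 SD above buffer well mean in both duplicates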;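 note: counter screen cells carry the mu-opioid receptor alone and lack TRPC4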); conditions: HEK293 mu-opioid cells, Fluo-4 calcium fluorescence, at 10 µM; active compounds read high
# [17] = nonspecific potentiation of DAMGO calcium response – cell-based, HEK293 mu-opioid receptor line, counter-screen for TRPC4 allosteric potentiator project, confirmation (AID 449724;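 active = calcium signal rise more than 3 SD above the low-dose agonist control mean, in both duplicate plates and the primary screen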); conditions: HEK293 mu-opioid receptor cells, Fluo-4 calcium flux, at 10 µM, compound added before EC20 DAMGO stimulus; active compounds read high
compound,measurement,setting,value
O=C(NCc1ccccc1Cl)/C(=C\c1cccnc1)NC(=O)c1ccccc1,outcome,[1],inactive
same,outcome,[2],inactive
same,outcome,[3],inactive
same,outcome,[4],inactive
same,outcome,[5],inactive
same,outcome,[6],inactive
same,outcome,[7],inactive
same,outcome,[8],inactive
same,outcome,[9],inactive
same,outcome,[10],inactive
same,outcome,[11],inactive
same,outcome,[12],inactive
same,outcome,[13],inactive
same,outcome,[14],inactive
same,outcome,[15],inactive
same,outcome,[16],inactive
same,outcome,[17],inactive
O=S(=O)(c1ccccc1Cl)N1CCC(Cc2ccccc2)CC1,outcome,[1],inactive
same,outcome,[2],inactive
same,outcome,[3],inactive
same,potentiation,[4],16% (active)
same,outcome,[5],inactive
same,outcome,[6],inactive
same,outcome,[7],inactive
same,outcome,[8],inactive
same,outcome,[9],inactive
same,outcome,[10],inactive
same,outcome,[11],inactive
same,outcome,[12],inactive
same,outcome,[13],inactive
same,outcome,[14],inactive
same,potentiation,[15],6.72% (active)
same,outcome,[16],inactive
same,outcome,[17],inactive
O=C(C1CC1)N1CCc2cc(S(=O)(=O)NC3CCN(Cc4ccccc4)CC3)ccc21,outcome,[1],inactive
same,outcome,[2],inactive
same,outcome,[3],inactive
same,outcome,[4],inactive
same,outcome,[5],inactive
same,outcome,[6],inactive
same,outcome,[7],inactive
same,outcome,[8],inactive
same,outcome,[9],inactive
same,outcome,[10],inactive
same,outcome,[11],inactive
same,outcome,[12],inactive
same,outcome,[13],inactive
same,outcome,[14],inactive
same,outcome,[15],inactive
same,outcome,[16],inactive
same,outcome,[17],inactive
O=c1c2ccccc2oc2nc(C3CCCCC3)n(Cc3ccco3)c(=O)c12,outcome,[1],inactive
same,outcome,[2],inactive
same,potentiation,[3],10% (active)
same,potentiation,[4],11% (active)
same,outcome,[5],inactive
same,outcome,[6],inactive
same,outcome,[7],inactive
same,outcome,[8],inactive
same,outcome,[9],inactive
same,outcome,[10],inactive
same,outcome,[11],inactive
same,outcome,[12],inactive
same,outcome,[13],inactive
same,outcome,[14],inactive
same,potentiation,[15],30.7% (active)
same,outcome,[16],inactive
same,outcome,[17],inactive
CC(C)CCNC(=O)CCC(=O)NNc1nc2ccccc2c2nc(-c3ccccc3)nn12,outcome,[1],inactive
same,outcome,[2],inactive
same,outcome,[3],inactive
same,outcome,[4],inactive
same,outcome,[5],inactive
same,outcome,[6],inactive
same,outcome,[7],inactive
same,outcome,[8],inactive
same,outcome,[9],inactive
same,outcome,[10],inactive
same,outcome,[11],inactive
same,outcome,[12],inactive
same,outcome,[13],inactive
same,outcome,[14],inactive
same,potentiation,[15],70.8% (active)
same,outcome,[16],inactive
same,outcome,[17],inactive
OCCN(CCO)c1ncnc2c1sc1nc(N3CCOCC3)c3c(c12)CCCC3,outcome,[1],inactive
same,outcome,[2],inactive
same,outcome,[3],inactive
same,potentiation,[4],10% (active)
same,outcome,[5],inactive
same,outcome,[6],inactive
same,outcome,[7],inactive
same,outcome,[8],inactive
same,outcome,[9],inactive
same,outcome,[10],inactive
same,outcome,[11],inactive
same,outcome,[12],inactive
same,outcome,[13],inactive
same,outcome,[14],inactive
same,potentiation,[15],27.8% (active)
same,outcome,[16],inactive
same,outcome,[17],inactive
CCN(CC)CCCNC(=S)N1CCN(c2nc3ccccc3n2CC)CC1,outcome,[1],inactive
same,outcome,[2],inactive
same,outcome,[3],inactive
same,outcome,[4],inactive
same,outcome,[5],inactive
same,outcome,[6],inactive
same,outcome,[7],inactive
same,outcome,[8],inactive
same,outcome,[9],inactive
same,outcome,[10],inactive
same,outcome,[11],inactive
same,outcome,[12],inactive
same,outcome,[13],inactive
same,outcome,[14],inactive
same,potentiation,[15],17.1% (active)
same,outcome,[16],inactive
same,outcome,[17],inactive
CC(C)Oc1cccc(C(=O)NC(=S)Nc2ccc(N3CCN(C)CC3)cc2)c1,outcome,[1],inactive
same,outcome,[2],inactive
same,outcome,[3],inactive
same,outcome,[4],inactive
same,outcome,[5],inactive
same,outcome,[6],inactive
same,outcome,[7],inactive
same,outcome,[8],inactive
same,outcome,[9],inactive
same,outcome,[10],inactive
same,outcome,[11],inactive
same,outcome,[12],inactive
same,outcome,[13],inactive
same,outcome,[14],inactive
same,potentiation,[15],16.6% (active)
same,outcome,[16],inactive
same,outcome,[17],inactive
CCCCc1ccc(NC(=O)CSc2nnc(C)c(=O)n2N)cc1,outcome,[1],inactive
same,outcome,[2],inactive
same,outcome,[3],inactive
same,potentiation,[4],14% (active)
same,outcome,[5],inactive
same,outcome,[6],inactive
same,outcome,[7],inactive
same,outcome,[8],inactive
same,outcome,[9],inactive
same,outcome,[10],inactive
same,outcome,[11],inactive
same,outcome,[12],inactive
same,outcome,[13],inactive
same,outcome,[14],inactive
same,potentiation,[15],43.5% (active)
same,outcome,[16],inactive
same,outcome,[17],inactive
Cc1ccc(C(=O)OCCN2CCN(c3ncc(C(F)(F)F)cc3Cl)CC2)cc1,outcome,[1],inactive
same,outcome,[2],inactive
same,outcome,[3],inactive
same,potentiation,[4],9% (active)
same,outcome,[5],inactive
same,outcome,[6],inactive
same,outcome,[7],inactive
same,outcome,[8],inactive
same,outcome,[9],inactive
same,outcome,[10],inactive
same,outcome,[11],inactive
same,outcome,[12],inactive
same,outcome,[13],inactive
same,outcome,[14],inactive
same,potentiation,[15],14.3% (active)
same,outcome,[16],inactive
same,outcome,[17],inactive
c1ccc2c3c([nH]c2c1)CCNC3,outcome,[1],inactive
same,outcome,[2],inactive
same,outcome,[3],inactive
same,outcome,[4],inactive
same,outcome,[5],inactive
same,outcome,[6],inactive
same,outcome,[7],inactive
same,outcome,[8],inactive
same,outcome,[9],inactive
same,outcome,[10],inactive
same,outcome,[11],inactive
same,outcome,[12],inactive
same,outcome,[13],inactive
same,outcome,[14],inactive
same,outcome,[15],inactive
same,outcome,[16],inactive
same,outcome,[17],inactive
O=C(N/N=C/c1ccccc1F)NC1CCCCC1,activation,[1],85% (active)
same,outcome,[2],inactive
same,potentiation,[3],12% (active)
same,potentiation,[4],77% (active)
same,outcome,[5],inactive
same,outcome,[6],inactive
same,outcome,[7],inactive
same,outcome,[8],inactive
same,outcome,[9],inactive
same,outcome,[10],inactive
same,activation,[11],36.5% (active)
same,outcome,[12],inactive
same,activation,[13],17.8% (active)
same,outcome,[14],inactive
same,potentiation,[15],107% (active)
same,outcome,[16],inactive
same,outcome,[17],inactive
Cc1c(N2C(=O)/C(=C\C3CC=CCC3)SC2=S)c(=O)n(-c2ccccc2)n1C (stereo not given),outcome,[1],inactive
same,outcome,[2],inactive
same,outcome,[3],inactive
same,outcome,[4],inactive
same,outcome,[5],inactive
same,outcome,[6],inactive
same,outcome,[7],inactive
same,outcome,[8],inactive
same,outcome,[9],inactive
same,outcome,[10],inactive
same,outcome,[11],inactive
same,outcome,[12],inactive
same,outcome,[13],inactive
same,outcome,[14],inactive
same,outcome,[15],inactive
same,outcome,[16],inactive
same,outcome,[17],inactive
COc1ccccc1CCc1nnc(CCC(=O)NCCCOc2cccnc2)o1,outcome,[1],inactive
same,outcome,[2],inactive
same,outcome,[3],inactive
same,outcome,[4],inactive
same,inhibition,[5],48% (active)
same,outcome,[6],inactive
same,outcome,[7],inactive
same,outcome,[8],inactive
same,outcome,[9],inactive
same,outcome,[10],inactive
same,outcome,[11],inactive
same,outcome,[12],inactive
same,outcome,[13],inactive
same,outcome,[14],inactive
same,outcome,[15],inactive
same,outcome,[16],inactive
same,outcome,[17],inactive
COc1ccc(/C=N/NC(=O)c2ccc(F)cc2)cc1CN1CCc2cc(OC)c(OC)cc2C1C (stereo not given),outcome,[1],inactive
same,outcome,[2],inactive
same,outcome,[3],inactive
same,outcome,[4],inactive
same,inhibition,[5],86% (active)
same,outcome,[6],inactive
same,outcome,[7],inactive
same,outcome,[8],inactive
same,outcome,[9],inactive
same,outcome,[10],inactive
same,outcome,[11],inactive
same,outcome,[12],inactive
same,outcome,[13],inactive
same,outcome,[14],inactive
same,outcome,[15],inactive
same,outcome,[16],inactive
same,outcome,[17],inactive
